This is a sample that favours compounds with a hit; in the whole collection about 4.6% have one here.
CF NFkB block – blocks PAF-induced NF-kB reporter in cystic fibrosis cells; KKLEB NF-kB-GFP reporter, GFP fluorescence overnight; inhibition, % at 5 µM; 360,000 tested, 0.86% active; AID 588850;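 active = at least 50% inhibition at 5 µM, scaled per plate between neutral and stimulator controls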;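 also: PAF is a Pseudomonas aeruginosa culture filtrate used as stimulus; plate controls were PAF-stimulated DMSO wells for no effect and unstimulated DMSO wells for full effect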
Peg3 prom inh-1 – reduces Peg3 promoter-driven luciferase expression in HeLa; HeLa PEG-Prom luciferase reporter, luminescence, overnight; inhibition, % at 20 µM; 360,000 tested, 1.7% active; AID 588405;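 active = inhibition of at least 50% at 20 µM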
HIF-2a inh – blocks HIF-2a reporter activity. 786-0 RCC cells HIF-2a reporter, luciferase luminescence, overnight. 360,000 tested, 0.72% active. inhibition, % at 18.8 µM;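 active = inhibition of the luminescence signal of 40% or more relative to plate controls, in a single-dose primary screen at 18.75 µM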
KKLEB tox – CF airway cell cytotoxicity counter-screen; KKLEB CF airway cells viability, ATPlite luminescence, overnight; active compounds read low; cells stimulated with P. aeruginosa culture filtrate; activity change (cytotoxicity), % at 5 µM; 360,000 tested, 0.36% active; AID 602141;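 active = corrected activity change at or below -50% at 5 µM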
Mdm2 MdmX PPI – inhibitors of human Mdm2/MdmX interaction | SaOS-2 split-luciferase Mdm2/MdmX complementation, luminescence | inhibition, % at 8 µM | 330,000 tested, 3% active | AID 485346 | O15151+Q00987;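 active = inhibition of at least 50% at 8 µM in the primary screen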
ABHD5 PLIN5 PPI – blocks binding of human ABHD5 to perilipin-5 | 360,000 tested, 0.78% active | inhibition, % at 4 µM | Q00G26+Q8WTS1 | Split G. princeps luciferase complementation, luminescence, 4 h;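 active = inhibition above the mean inhibition across every tested compound plus 3 SD, cut at about 22% in these data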;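 also: 0% = DMSO only wells and the 100% control is not disclosed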
Target sequence (Q00G26 whole entry, looked up): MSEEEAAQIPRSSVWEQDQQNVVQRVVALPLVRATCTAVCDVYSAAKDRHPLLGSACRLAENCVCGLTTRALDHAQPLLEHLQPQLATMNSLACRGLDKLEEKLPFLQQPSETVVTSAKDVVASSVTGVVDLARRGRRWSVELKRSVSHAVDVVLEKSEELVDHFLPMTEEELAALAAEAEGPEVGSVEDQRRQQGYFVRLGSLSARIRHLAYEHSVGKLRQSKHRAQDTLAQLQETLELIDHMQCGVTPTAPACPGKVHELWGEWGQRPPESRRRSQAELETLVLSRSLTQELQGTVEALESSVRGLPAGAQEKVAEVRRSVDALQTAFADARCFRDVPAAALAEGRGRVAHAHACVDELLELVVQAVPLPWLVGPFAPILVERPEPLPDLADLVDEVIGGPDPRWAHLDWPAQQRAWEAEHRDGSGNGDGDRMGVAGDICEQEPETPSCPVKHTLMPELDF
Target sequence (Q8WTS1 whole entry, looked up): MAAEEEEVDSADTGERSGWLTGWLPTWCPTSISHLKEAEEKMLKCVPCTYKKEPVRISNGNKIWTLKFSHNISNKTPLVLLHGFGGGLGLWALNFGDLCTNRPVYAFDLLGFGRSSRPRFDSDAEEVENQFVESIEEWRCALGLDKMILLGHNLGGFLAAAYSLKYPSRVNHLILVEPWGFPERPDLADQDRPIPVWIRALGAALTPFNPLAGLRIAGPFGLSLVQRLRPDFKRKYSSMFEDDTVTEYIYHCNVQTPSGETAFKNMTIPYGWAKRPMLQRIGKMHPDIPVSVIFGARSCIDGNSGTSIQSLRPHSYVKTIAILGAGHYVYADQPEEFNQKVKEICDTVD
Mdm2 MdmX conf-1 – human Mdm2/MdmX binding inhibition, confirmed. shares compounds with Mdm2 MdmX PPI. luminescent assay. inhibition, % at 8 µM. 10,000 tested, 55% active; in the data active = inhibition above about 40%
FLuc counter – inhibits full-length luciferase, flagging false Mdm2/MdmX hits | shares compounds with Mdm2 MdmX PPI | SaOS-2 full-length luciferase counterscreen, luminescence | inhibition, % at 8 µM | 6,200 tested, 77% active | AID 504607;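 active = mean inhibition at 8 µM reaching about 37%, which flags the compound as non-specific, limit read from the data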;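 also: p53-null SaOS-2 cells with luciferase driven by a doxycycline-inducible promoter; compound on cells about two nights before reading with doxycycline added after day one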
Peg3 prom inh-2 – confirmation of Peg3 promoter inhibitors. inhibition, % at 20 µM. shares compounds with Peg3 prom inh-1. 1,300 tested, 84% active. HeLa PEG-Prom luciferase reporter, luminescence, overnight;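 active = at 20 µM dose, 40% or more inhibition averaged across four replicates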
ABHD5-PLIN5 conf – confirmation of human ABHD5-PLIN5 interaction inhibitors; inhibition, % at 4 µM; 2,200 tested, 67% active; shares compounds with ABHD5 PLIN5 PPI; biochemical ABHD5-PLIN5 interaction, luminescence; in the data active = inhibition above about 23%;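 also: 0% = DMSO vehicle wells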
HNF4 split-luc – HNF4 split-luciferase signal hit, counter-screen | HNF4 dimerization, luminescence, biochemical | shares compounds with ABHD5 PLIN5 PPI | inhibition, % at 4 µM | 2,200 tested, 77% active;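 active = mean inhibition across replicate wells exceeding the computed hit threshold, cut at about 13% in these data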;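 also: light from luciferase halves that rejoin when HNF4 fusion proteins dimerize; 0% = DMSO only wells and the 100% control is not given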
Mdm2 MdmX conf-2 – Mdm2/MdmX (human) interaction inhibition, confirmed | SaOS-2 split-luciferase Mdm2/MdmX complementation, luminescence | inhibition, % at 8 µM | shares compounds with HIF-2a inh | 740 tested, 99% active;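 active = mean inhibition of the luminescence signal across two replicates at or above 26 percent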
HIF-2a conf – confirmation of HIF-2a inhibitors. shares compounds with HIF-2a inh. 786-0 RCC cells, HIF-2a luciferase reporter luminescence, overnight. inhibition, % at 18.8 µM. 1,800 tested, 56% active. AID 651580;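 active = mean inhibition across four replicates of at least 40 percent at the single tested concentration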
HIF-1a counter – counter-screen for HIF-2a inhibitors: HIF-1a inhibition in MiaPaCa-2 cells; shares compounds with HIF-2a inh; MiaPaCa-2 HIF-1a luciferase reporter, desferoxamine, overnight; inhibition, % at 18.8 µM; 1,800 tested, 72% active;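 active = mean inhibition of the reporter signal across four replicates at the single tested dose of 50% or more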
An asterisk follows results filed as active; x = no result shown.

SMILES	CF NFkB block	Peg3 prom inh-1	HIF-2a inh	KKLEB tox	Mdm2 MdmX PPI	ABHD5 PLIN5 PPI	Mdm2 MdmX conf-1	FLuc counter	Mdm2 MdmX conf-2	HIF-2a conf	HIF-1a counter	others
CCOc1ccc(CNC(=O)C2CCN(c3nnc(C)c4c(C)n(-c5ccc(C)cc5)nc34)CC2)cc1	-57.6	101.2*	68.9*	-2.4	86.9*	9.5	40.2*	39.8*	x	7.7	31.7
N#Cc1cccc(NC(=O)c2cc(C3CCCCN3C(=O)CCCc3ccccc3)on2)c1 (stereo not drawn)	-23.6	31.8	-6.9	4.5	x	9.2	x	x	x	x	x
NC(N)=N/N=C/c1ccc(OCc2ccccc2Cl)cc1	2.6	102.8*	93.0*	-18.0	98.3*	6.0	67.5*	32.5	x	-15.8	106.5*
CC(C)c1nnc(NC(=O)CCC(=O)NCc2ccccc2Cl)s1	4.1	-2.6	-10.6	-4.7	15.6	0.4	x	x	x	x	x
Cc1cccc(C2(c3cccc(C)c3)CC2C(=O)Nc2ccc([N+](=O)[O-])cc2O)c1 (stereo not drawn)	58.4*	53.7*	21.9	-61.6*	90.1*	-32.4	94.3*	50.8*	100.2*	x	x
COc1ccc(-c2oc3ccccc3c(=O)c2OC(C)=O)cc1	24.4	-116.7	-51.1	5.4	73.5*	7.1	82.7*	50.9*	92.7*	x	x
c1ccc(-n2nnnc2Sc2ncnc3sc4c(c23)CCCC4)cc1	82.5*	68.5*	40.7*	-51.8*	97.7*	6.7	74.8*	47.5*	x	14.8	62.4*
COc1ccccc1CCNC(=O)C1CCN(c2nnc(C)c3c(C)n(-c4ccc(C)cc4)nc23)CC1	-20.2	89.1*	40.1*	-35.3	88.7*	11.1	39.4	78.7*	x	26.6	82.5*	Peg3 prom inh-2=77.8*
CCC(C)NC(=O)CCc1c(C)nc2c(c(C)nn2-c2ccccc2)c1C (stereo not drawn)	-8.5	16.1	13.9	5.2	9.4	-8.7	x	x	x	x	x
Cc1ccc(S(=O)(=O)N2CCN(C(=O)CCc3c[nH]c4ccccc34)CC2)c(C)c1	-12.7	15.9	-7.0	9.1	8.5	-3.2	x	x	x	x	x
CCc1ccc(C(O)(CNCc2ccccc2)c2ccccc2)cc1 (stereo not drawn)	-3.3	-23.0	6.6	-4.8	12.6	-4.2	x	x	x	x	x
N#C/C(=C(/O)COC(=O)CCCNC(=O)c1ccc(Cl)cc1)c1nc2ccccc2[nH]1	4.9	0.1	5.4	-14.6	44.9	-0.1	x	x	x	x	x
C=CCn1c(C)cc(C(=O)CN2C(=O)c3ccccc3S2(=O)=O)c1C	-13.5	93.5*	94.5*	-4.6	74.5*	1.9	78.7*	53.0*	74.5*	99.0*	104.0*	Peg3 prom inh-2=95.8*
COc1ccc(OCC(=O)c2c[nH]c3ccccc23)cc1	37.0	-173.3	-168.0	-7.4	-64.8	1.8	x	x	x	x	x
CCS(=O)(=O)c1ncc(Cl)c(C(=O)Nc2ccc(S(=O)(=O)N3CCCC(C)C3)cc2)n1 (stereo not drawn)	96.6*	105.1*	88.5*	-108.9*	99.3*	13.3	99.2*	51.2*	103.2*	98.5*	105.9*
O=c1[nH]c(-c2ccccc2)c(-c2ccccc2)o1	-4.8	8.9	14.9	6.7	-8.2	-4.7	x	x	x	x	x
COc1cc(SC#N)ccc1N=Cc1c(C)[nH]n(-c2ccc(C)c(C)c2)c1=O	2.7	100.4*	14.1	1.3	87.0*	8.3	90.7*	51.9*	98.5*	x	x
Cc1nc(NC2=NCN(CCCN3CCOCC3)CN2)nc2c(C)cccc12	-45.6	10.9	4.4	7.4	97.3*	6.9	96.4*	25.4	66.2*	x	x
COc1ccc(C(=O)Nc2ccncc2)cc1S(=O)(=O)N1CCOCC1	11.4	-40.7	-76.8	-22.1	-9.0	9.9	x	x	x	x	x
Cc1ccccc1OCC(O)CNC1CCC(NCC(O)COc2ccccc2C)CC1 (stereo not drawn)	37.5	101.2*	93.5*	-37.1	100.3*	12.4	100.2*	51.8*	103.2*	20.9	104.9*	Peg3 prom inh-2=99.5*
COc1ccc(-c2cc(-c3ccccc3)c(C#N)c(S(C)=O)n2)cc1 (stereo not drawn)	12.7	113.7*	75.5*	-27.6	81.0*	0.4	20.9	x	x	31.2	97.5*
CCN1CSC(=S)N(Cc2ccc(OC)cc2)C1	-8.3	16.2	66.7*	5.3	69.0*	-4.5	31.6	x	x	-1.4	41.9
CN(C)C/C=C(\c1ccc(Br)cc1)c1cccnc1	6.8	-16.5	-1.2	14.0	-2.5	7.0	x	x	x	x	x
Cc1ccc(S(=O)(=O)Nc2cccc3cccnc23)cc1	56.7*	109.1*	81.3*	6.4	99.1*	-0.2	98.7*	51.9*	103.2*	65.9*	-178.8
Oc1[nH]c2ccc(Br)cc2c1N=NC(=S)N1CCOCC1	32.5	76.0*	68.0*	-0.1	95.6*	1.6	98.0*	53.9*	99.0*	x	x	Peg3 prom inh-2=84.7*
COc1ccc(-c2nc(SCC(=O)NC3CCCCC3)n[nH]2)cc1	14.9	3.8	-19.0	-7.6	17.2	5.0	x	x	x	x	x
CCn1ncc([N+](=O)[O-])c1C(=O)N1CCc2ccccc2C1	-5.2	-31.9	-21.9	4.5	-2.2	1.1	x	x	x	x	x
O=C1CN(S(=O)(=O)c2cccc(Cl)c2Cl)c2ccccc2N1	-11.5	2.0	-4.0	8.2	14.4	-3.4	x	x	x	x	x
O=C1Nc2ccccc2/C1=C/C(=O)c1cccs1	35.0	39.2	54.0*	-20.0	64.1*	31.8*	23.2	x	x	37.5	41.5	ABHD5-PLIN5 conf=57.0*;HNF4 split-luc=94.5*
O=C(O)c1ccc(/C=C(\c2nc3ccccc3[nH]2)c2nc3ccccc3s2)cc1	6.9	-35.0	-48.6	-2.0	-27.8	1.7	x	x	x	x	x

High-throughput results (PubChem BioAssay)
